About 83,000 compounds went through this panel and 20% of them were active in at least one assay; those are over-represented in the sample as a whole.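 Activity criterion: percent growth below 10, measured after cells in 96-well plates were exposed to a single compound concentration for 48 hours.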 Activity calls are given as the source filed them.
These compounds were tested on MDA-MB-468 breast (assay: NCI-60 one-dose screen, 48 h (100 = growth as untreated, 0 = no growth, -100 = all killed)). Conditions: 10 µM unless noted.
For `CCCCC1COc2cccc3c(SCC(=O)N(C)c4cccc5ccccc45)cc[n+]1c23` (stereo not given), the growth was 92.2% (inactive).
With `CC1=C/C(=N\N=C2/C=C(C)CC(C)(C)C2)CC(C)(C)C1` the growth was 98.5% (inactive).
`COC(=O)CNC(=O)[C@]12CCC(C)(C)C[C@H]1C1=CC[C@@H]3[C@@]4(C)Cc5c([nH]c6ccccc56)C(C)(C)[C@@H]4CC[C@@]3(C)[C@]1(C)CC2` was tested, and the growth was 102% (inactive).
With `CC(C)(C)n1cc(-c2ccnc(NCCCNS(=O)(=O)c3ccccc3)c2)c(-c2ccccc2)n1` the growth was 25.1% (inactive).
With `O=C1Nc2ccccc2/C1=C/c1ccc[nH]1` the growth was -26% (active).
For `COc1ccc2nc3ccccc3c(NCc3ccc(C)cc3)c2c1`, the growth was -18.6% (active).
With `C[C@]12CCc3c(ccc4cc(O)ccc34)[C@@H]1CC[C@H]2O` the growth was 81.3% (inactive).
`NC(N)=NC(N)=Nc1ccccc1-c1ccccc1` was tested, and the growth was 109% (inactive).
`Cn1cc(-c2ccc(-c3cn(C)c4ncccc34)[nH]2)c2cccnc21` was tested, and the growth was -23.7% (active).
With `CCOC(=O)C(CCC#N)(CCC#N)C(=O)OCC` the growth was 99.9% (inactive).
`CCN1CCN(C(=O)[C@]23CC[C@@H](C)[C@H](C)[C@@H]2C2=CC[C@@H]4[C@@]5(C)CCC(=O)C(C)(C)[C@@H]5CC[C@@]4(C)[C@]2(C)CC3)CC1` was tested, and the growth was -7.11% (active).
With `O=C1c2ccccc2C23C(=C(c4cncnc4)c4ccccc42)CCCN13` (stereo not given) the growth was 93.3% (inactive).
For `CC(C)=C[C@@H]1c2c(c3ccccc3n(C)c2=O)O[C@H]2c3c(c4ccccc4n(C)c3=O)OC(C)(C)[C@@H]12`, the growth was 61.4% (inactive).
For `Cc1c(C(=O)NCCCc2ccccc2)sc2ncc(-c3ccc(Br)cc3)n12`, the growth was 108% (inactive).
For `Cc1cc(Cl)nc(NCc2cc(Nc3ccnc4cc(Cl)ccc34)ccc2F)n1`, the growth was 11.4% (inactive).
With `CCN(CC)CCCC(C)Nc1ccnc(/C=C/c2ccc(Cl)cc2)c1` (stereo not given) the growth was -84.5% (active).
`Cc1ccc(C(=O)CSc2nc(-c3ccc(Br)cc3)c(C#N)c(=O)[nH]2)cc1` was tested, and the growth was 92.2% (inactive).
`COc1ccc(C(=O)/C=C/c2cc(-c3ccc(OC)c(OC)c3)n[nH]2)cc1OC` was tested, and the growth was -71.6% (active).
In the case of `CCN1C(=O)N(CC)C2C1NC(=O)N2/N=C/C=C/c1ccccc1` (stereo not given), the growth is reported as 19.5% (inactive).
With `COc1ccc(C2CC(c3ccc(OC)cc3O)=NN2c2ccc(S(N)(=O)=O)cc2)cc1` (stereo not given) the growth was 56% (inactive).
In the case of `CC[n+]1c(/C=C/C=C2\N(C)c3ccccc3C2(C)C)sc2ccccc21`, the growth is reported as -12.3% (active).
`O=C1Nc2ccccc2/C1=C/c1cccn1CCCCCn1c2ccccc2c(=O)c2ccccc21` was tested, and the growth was 37.6% (inactive).
For `O=c1[nH]c2ccccc2n2cc3cccnc3c12`, the growth was -5.08% (active).
For `Cc1ccc2c(C(C[N+](=O)[O-])c3ccco3)c(-c3ccccc3)[nH]c2c1` (stereo not given), the growth was 8.5% (active).
`O=C(O)c1nc(-c2ccccc2)oc1N1CCOCC1` was tested, and the growth was 99.8% (inactive).
For `C/C(=N\Nc1ccc2ccccc2n1)c1ccccn1`, the growth was -36.1% (active).
For `CC[C@H]1OC(=O)[C@H](C)[C@@H](O[C@H]2C[C@@](C)(OC)[C@@H](O)[C@H](C)O2)[C@H](C)[C@@H](O[C@@H]2O[C@H](C)C[C@H](N(C)C)[C@H]2O)[C@](C)(OC)C/C(C)=C2/O[C@@]1(C)C=C2C`, the growth was -73.7% (active).
For `NC1=CC(=O)C(=O)c2ccccc21`, the growth was 86.8% (inactive).
`O=C(CNc1cccnc1)Nc1ccc(C(=O)/C=C/c2ccc(Cl)cc2)cc1` was tested, and the growth was 91.9% (inactive).
With `COc1ccc(C2=NN(C(C)=O)C(c3cn(-c4ccccc4)nc3-c3ccc(Cl)cc3)C2)cc1` (stereo not given) the growth was -1.41% (active).
For `O=C(CC(=O)c1ccccc1F)Nc1ccc([N+](=O)[O-])cc1`, the growth was 90.9% (inactive).
In the case of `COc1ccc(/C(C)=C(\c2ccc(Cl)cc2)c2ccc(OCCN3CCCCCC3)cc2)cc1F`, the growth is reported as 35.3% (inactive).
`COc1cc2c(c(OC)c1OC)-c1cc(I)c(O)cc1[C@@H](NC(C)=O)CC2` was tested, and the growth was -32.9% (active).
`O=C(/C=C/CN1CCCCC1)Nc1cc2c(Nc3ccc(F)c(Cl)c3F)ncnc2cc1OCCOC(F)F` was tested, and the growth was -48.7% (active).
In the case of `Cc1ccc(NC(=O)c2ccc(Nc3ncnc4c3cnn4-c3cccc(F)c3)cc2)cc1`, the growth is reported as 96.6% (inactive).
With `N#CC1=C(/N=C/c2ccccc2)Oc2c(ccc3ccccc23)C1c1ccccc1` (stereo not given) the growth was 6.43% (active).
In the case of `Cn1c(=O)c2c(nc(N3CCCC3)n2C)n(C)c1=O`, the growth is reported as 99.5% (inactive).
With `CCC(=O)N1C/C(=C/c2ccc(Cl)cc2)C(=O)/C(=C/c2ccc(Cl)cc2)C1` the growth was -84.5% (active).
`O=C(Nc1cccc(C(F)(F)F)c1)N1CCN(c2cc(-c3cn(-c4ccccc4)nc3-c3cccc(O)c3)ccn2)CC1` was tested, and the growth was 32.5% (inactive).
With `Sc1ccc(Nc2c3ccccc3nc3ccccc23)cc1` the growth was 44.1% (inactive).

— PubChem BioAssay (NCI)
